Active and inactive are the calls of the source. The rule behind the calls is not given here.
Columns and labels:
[1] = AOX inhibitors, oxygen consumption, profiling panel (AID 1259412); conditions: AOX-dependent respiration, at 500 µM; for growth (% of control): O2 uptake, measured here: growth; for O2 uptake (% of control): measured here: O2 uptake, control condition (no AOX);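 for growth (% of control): growth monitored over 72 h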
[2] = test system: alternative oxidase (AOX); test: as above; conditions: AOX-dependent respiration, at 500 µM, stronger effect = lower value
[3] = AOX-dependent treatment condition, stronger effect = lower value

SMILES | growth (% of control) [1, 3] | growth (% of control) ([1]; control condition) | O2 uptake (% of control) ([1]; stronger effect = lower value) | O2 uptake (% of control) [2]
N#Cc1cccc(C(=O)Nc2cccc(I)c2)c1 | 103% | 117% | 87.8% | 32.6% (active)
N#Cc1cccc(C(=O)Nc2cccc(OCc3ccccc3)c2)c1 | 108% | 90.3% | 90.1% | 39.1% (active)
O=C(Nc1cccc(OCc2ccccc2)c1)c1cccc(I)c1 | 36.7% | 57% | 100% | 51.2% (active)
O=C(Nc1cccc(I)c1)c1cccc(F)c1 | 67.2% | 97.5% | 77.3% | 21.9% (active)
COc1cc(NC(=O)c2ccccc2)cc(OC)c1OC | 84.6% | 76% | 95.8% | 61.1% (active)
O=C(Nc1cccc(NC(=O)c2cccc(F)c2)c1)c1cccc(F)c1 | 113% | 133% | 97% | 51.3% (active)
NC(=O)c1ccccc1NC(=O)c1cccc(F)c1 | 88.1% | 94.5% | 85.1% | 81% (inactive)
O=C(Nc1cccc([N+](=O)[O-])c1)c1cccc(F)c1 | 91.1% | 120% | 92.7% | 44.8% (active)
N#Cc1cccc(C(=O)Nc2ccccc2C(N)=O)c1 | 99.3% | 85.5% | 107% | 95.7% (inactive)
O=C(Nc1cccc(Br)c1)c1cccc(I)c1 | 103% | 98.1% | 89.6% | 20.2% (active)
COc1cccc(C(=O)Nc2cccc(C(F)(F)F)c2)c1 | 11.8% | 57.4% | 90.2% | 37.6% (active)
O=C(Nc1cccc(C(F)(F)F)c1)c1ccccc1I | 14.6% | 92% | 79.2% | 14.3% (active)
O=C(Nc1cccc(I)c1)c1ccccc1I | 112% | 94.8% | 84% | 13.1% (active)
O=C(Nc1cccc(OCc2ccccc2)c1)c1cccc(Cl)c1 | 95.6% | 92.6% | 110% | 76.1% (active)
COc1cc(NC(=O)c2ccccc2I)cc(OC)c1OC | 91.6% | 90.9% | 92.4% | 80% (active)
Nc1cccc(S(=O)(=O)c2cccc(NC(=O)c3cccc(Br)c3)c2)c1 | 86.5% | 64% | 105% | 110%
Cc1cccc(C(=O)Nc2cccc(F)c2)c1 | 0.51% | 43.4% | 87.8% | 30.7% (active)
N#Cc1cccc(C(=O)Nc2cccc(NC(=O)c3cccc(C#N)c3)c2)c1 | 91.4% | 132% | 107% | 95.1%

SMILES | growth (% of control) [1, 3] | growth (% of control) ([1]; control condition) | O2 uptake (% of control) ([1]; stronger effect = lower value) | O2 uptake (% of control) [2]
O=C(Nc1ccccc1)c1cccc(Cl)c1 | 92.3% | 91.8% | 94.9% | 22% (active)
COc1cccc(C(=O)Nc2cccc(I)c2)c1 | 78.2% | 80% | 92.5% | 23% (active)
Cc1cccc(C(=O)Nc2cccc(NC(=O)c3cccc(C)c3)c2)c1 | 70.5% | 118% | 102% | 51.6% (active)
O=C(NCc1ccc2c(c1)OCO2)c1ccccc1 | 56.1% | 65.8% | 99.1% | 38.6% (active)
O=C(Nc1cccc(Cl)c1)c1cccc(Br)c1 | 71.8% | 101% | 85% | 15% (active)
O=C(Nc1cccc(Br)c1)c1ccccc1 | 51.9% | 71.6% | 88.5% | 15.7% (active)
Cc1cccc(C(=O)NCc2ccc3c(c2)OCO3)c1 | 41.6% | 48.8% | 99% | 25.8% (active)
COc1cccc(C(=O)Nc2cccc(Cl)c2)c1 | 0% | 33% | 76.3% | 33.2% (active)
COc1cccc(C(=O)NCc2ccc3c(c2)OCO3)c1 | 46.4% | 57% | 95.8% | 36.4% (active)
O=C(NCc1ccc2c(c1)OCO2)c1cccc(I)c1 | 99.2% | 97.5% | 99.1% | 26.3% (active)
O=C(Nc1cccc(OCc2ccccc2)c1)c1cccc(F)c1 | 86% | 81.9% | 97.4% | 41.2% (active)
O=C(Nc1ccc(N2CCOCC2)cc1)c1cccc(F)c1 | 94.7% | 90.8% | 104% | 86.3% (inactive)
O=C(Nc1cccc(Br)c1)c1cccc(Br)c1 | 82.5% | 91.3% | 81% | 16.5% (active)
NC(=O)c1ccccc1NC(=O)c1ccccc1 | 84.2% | 88.6% | 93.9% | 91.2%
O=C(Nc1cccc(C(F)(F)F)c1)c1cccc(Br)c1 | 58.1% | 99.1% | 80.2% | 22.3% (active)
O=C(Nc1ccccc1)c1cccc(Br)c1 | 75% | 91.1% | 89.6% | 19.3% (active)
COc1cc(NC(=O)c2cccc(C)c2)cc(OC)c1OC | 85.5% | 96.2% | 83.6% | 66.4% (active)
NC(=O)c1ccccc1NC(=O)c1cccc(Cl)c1 | 65.4% | 68.9% | 85.8% | 41.6% (active)
